We go through eight molecules from PubChem BioAssay (NCI).

Test systems include SK-MEL-2 melanoma; EKVX NSCLC; SN12C renal; UO-31 renal; TK-10 renal; ACHN renal; CAKI-1 renal; A498 renal; CCRF-CEM leukemia; MOLT-4 leukemia; RPMI-8226 leukemia; OVCAR-8 ovarian; OVCAR-5 ovarian; OVCAR-4 ovarian; SK-OV-3 ovarian; IGROV1 ovarian; OVCAR-3 ovarian; HS 578T breast; NCI/ADR-RES ovarian.
Experiment in all cases: NCI-60 one-dose screen, 48 h (100 = growth as untreated, 0 = no growth, -100 = all killed)
Common to all, as to settings: 10 µM unless noted

The panel holds about 83,000 compounds, 20% with a hit somewhere; the sample as a whole holds those more often.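 Plates (96-well) were seeded with cells, treated with compound at one concentration, and incubated for 48 hours before percent growth was determined.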 Unmarked numbers belong to inactive results. Active and inactive are the calls of the source. How the source made its calls: active means growth percent below 10; inactive means the rest.

`O=S(=O)(NCCCNc1cc(-c2c(-c3cccc(O)c3)nc3sccn23)ccn1)c1cccc(Cl)c1`: the growth was 63.7% in the assay on SK-MEL-2 melanoma; 58.6% in the assay on EKVX NSCLC; 27% in the assay on SN12C renal; 31.5% in the assay with UO-31 renal; 94.4% in the assay with TK-10 renal; 41.6% with ACHN renal. Further, the growth in the assay with CAKI-1 renal was 43%; in the assay on A498 renal, 80.4%; in the assay with CCRF-CEM leukemia, 22.8%; in the assay with MOLT-4 leukemia, 15.2%; in the assay with RPMI-8226 leukemia, 5.17% (active); with OVCAR-8 ovarian, 17.1%. The growth with OVCAR-5 ovarian was 107%; in the assay on OVCAR-4 ovarian, 35.2%; in the assay on SK-OV-3 ovarian it was 49.1%; in the assay with IGROV1 ovarian, 40.5%; in the assay on OVCAR-3 ovarian it was 32.7%; in the assay with HS 578T breast, 32.5%. In the assay on NCI/ADR-RES ovarian, the growth is 76.7%.
For the molecule `COc1cc(/C=C2\C(=O)ON=C2C)cc(OC)c1OC`, the growth with SK-MEL-2 melanoma was 113%; in the assay on EKVX NSCLC, 97.8%; in the assay on SN12C renal, 98.3%; in the assay with UO-31 renal, 80.3%; in the assay with TK-10 renal it was 104%; with ACHN renal it was 96.9%. Also, the growth with CAKI-1 renal was 91.5%; with A498 renal, 65%; in the assay on CCRF-CEM leukemia, 92.8%; in the assay with MOLT-4 leukemia, 102%; in the assay on RPMI-8226 leukemia, 95.9%; with OVCAR-8 ovarian, 99.7%. Moreover, the growth is 99.3% in the assay with OVCAR-5 ovarian; 104% in the assay on OVCAR-4 ovarian; 98.9% with SK-OV-3 ovarian; 101% in the assay on IGROV1 ovarian; 101% in the assay with OVCAR-3 ovarian; 92% with HS 578T breast. Besides, in the assay on NCI/ADR-RES ovarian, the growth is 100%.
With `COc1cc(OC)cc(C2CC(=O)Nc3c2c(C)nn3-c2nc3ccccc3[nH]2)c1` (configuration not stated), the growth with SK-MEL-2 melanoma is 38.4%; with EKVX NSCLC, 17.7%; with SN12C renal it was 20%; in the assay with UO-31 renal, 13.1%; with TK-10 renal, 24.2%; in the assay on ACHN renal, 19.3%. In addition, the growth in the assay on CAKI-1 renal was 30.3%; in the assay with A498 renal it was -10.1% (active); in the assay with CCRF-CEM leukemia, 4.69% (active); in the assay with MOLT-4 leukemia, -8.06% (active); in the assay with RPMI-8226 leukemia, -8.64% (active); with OVCAR-8 ovarian, 17.8%. In addition, the growth with OVCAR-5 ovarian was 50.2%; in the assay with OVCAR-4 ovarian it was 42.4%; in the assay on SK-OV-3 ovarian, -2.88% (active); with IGROV1 ovarian, 14.6%; in the assay on OVCAR-3 ovarian, 7.11% (active); in the assay on HS 578T breast, 27.1%. Besides, in the assay with NCI/ADR-RES ovarian, the growth is 64.3%.
Turning to `Cc1ccc(/C=C/c2c(C(=O)/C=C/c3ccc(C(F)(F)F)cc3)c(C)nc3ccccc23)cc1`, the growth with SK-MEL-2 melanoma was -20% (active); in the assay with EKVX NSCLC it was -31.6% (active); in the assay with SN12C renal, -61.7% (active); in the assay with UO-31 renal, -98% (active); in the assay on TK-10 renal, -71.1% (active); in the assay on ACHN renal, -100% (active). Further, the growth in the assay on CAKI-1 renal was -91.1% (active); with A498 renal, -80.8% (active); in the assay with CCRF-CEM leukemia, 9.01% (active); in the assay with MOLT-4 leukemia it was -4.49% (active); in the assay with RPMI-8226 leukemia it was -26.8% (active); with OVCAR-8 ovarian it was 4.18% (active). The growth in the assay on OVCAR-5 ovarian is -39.6% (active); in the assay on OVCAR-4 ovarian, -74.1% (active); with SK-OV-3 ovarian, -47.5% (active); in the assay on IGROV1 ovarian, -80.1% (active); with OVCAR-3 ovarian, -86.3% (active); in the assay on HS 578T breast, -13.2% (active). In the assay on NCI/ADR-RES ovarian, the growth is -0.26% (active).
`CNc1ccc(NC)c2c1C(=O)c1ccccc1C2=O`: the growth in the assay on SK-MEL-2 melanoma was 97.7%; with EKVX NSCLC, 94.6%; in the assay on SN12C renal, 80.3%; with UO-31 renal, 77.7%; in the assay with TK-10 renal, 84.9%; with ACHN renal it was 77.7%. Besides, the growth in the assay on CAKI-1 renal was 76.4%; in the assay on A498 renal, 94.4%; in the assay with CCRF-CEM leukemia, 84.3%; with MOLT-4 leukemia, 92.1%; with RPMI-8226 leukemia it was 90.2%; in the assay on OVCAR-8 ovarian, 71.5%. Also, the growth is 101% in the assay with OVCAR-5 ovarian; 68.4% in the assay with OVCAR-4 ovarian; 67.4% with SK-OV-3 ovarian; 69% with IGROV1 ovarian; 95.4% with OVCAR-3 ovarian; 98.5% with HS 578T breast. The growth in the assay with NCI/ADR-RES ovarian is 88%.
For the molecule `CCCCCCCCCOc1c(OC)cc(C2CC(=O)Nc3c2c(C)nn3-c2nc3ccccc3[nH]2)cc1OC` (configuration not stated), the growth in the assay on SK-MEL-2 melanoma was -40.4% (active); with EKVX NSCLC, -83.5% (active); in the assay on SN12C renal, -33.3% (active); in the assay on UO-31 renal, -95.5% (active); with TK-10 renal it was 4.51% (active); in the assay with ACHN renal, -24.6% (active). In addition, the growth in the assay with CAKI-1 renal is -73.2% (active); with A498 renal, -35.3% (active); with CCRF-CEM leukemia, 19.1%; with MOLT-4 leukemia, 11.2%; in the assay with RPMI-8226 leukemia, 10.1%; in the assay on OVCAR-8 ovarian it was -1.61% (active). Also, the growth in the assay with OVCAR-5 ovarian is -68.7% (active); in the assay with OVCAR-4 ovarian, 1.92% (active); in the assay on SK-OV-3 ovarian, -62.7% (active); in the assay with IGROV1 ovarian it was -51.1% (active); in the assay with OVCAR-3 ovarian, -63.3% (active); in the assay with HS 578T breast it was -23% (active). For the same molecule, the growth with NCI/ADR-RES ovarian was -1.8% (active).
On to `Cn1ccc2c(c1=O)C(=O)c1nccc3c1c-2nc1ccccc13`, for which the growth in the assay with SK-MEL-2 melanoma is 98.1%; in the assay on EKVX NSCLC it was 86.9%; in the assay with SN12C renal it was 66.8%; with UO-31 renal it was 46.2%; with TK-10 renal it was 1.92% (active); in the assay on ACHN renal it was 21.3%. For the same molecule, the growth in the assay with CAKI-1 renal was 61%; in the assay with A498 renal, 87.6%; with CCRF-CEM leukemia it was -12.8% (active); with MOLT-4 leukemia it was 34.5%; in the assay with RPMI-8226 leukemia, -29% (active); in the assay with OVCAR-8 ovarian, -58.5% (active). The growth in the assay on OVCAR-5 ovarian is 69%; in the assay with OVCAR-4 ovarian, -44.9% (active); in the assay with SK-OV-3 ovarian it was 92.3%; with IGROV1 ovarian, 44.6%; with OVCAR-3 ovarian, -96.3% (active); in the assay on HS 578T breast, 96.8%. In addition, in the assay with NCI/ADR-RES ovarian, the growth was 41%.
Regarding `COc1ccc2[nH]c(O)c(C(=Nc3ccc(N(C)C(=O)CN4CCN(C)CC4)cc3)c3ccccc3)c2c1`, the growth was 33.2% in the assay on SK-MEL-2 melanoma; 52.3% in the assay with EKVX NSCLC; 20% in the assay with SN12C renal; 18.8% in the assay with UO-31 renal; 51.8% in the assay on TK-10 renal; 25.3% in the assay on ACHN renal. For the same molecule, the growth with CAKI-1 renal is 24.6%; in the assay on A498 renal, -11.3% (active); in the assay on CCRF-CEM leukemia, 23.2%; in the assay with MOLT-4 leukemia, 14.6%; with RPMI-8226 leukemia it was 38.8%; with OVCAR-8 ovarian it was 43.9%. The growth in the assay on OVCAR-5 ovarian is 49.2%; in the assay with OVCAR-4 ovarian, 47.1%; with SK-OV-3 ovarian, 5.77% (active); in the assay with IGROV1 ovarian, 22.5%; in the assay on OVCAR-3 ovarian, 75.9%; in the assay with HS 578T breast, -16.8% (active). Also, in the assay on NCI/ADR-RES ovarian, the growth is 82.2%.
